Measured values from PubChem BioAssay AID720507 (National Center for Advancing Translational Sciences (NCATS), 2013).
Hit rate of the full screen: of about 2,300 compounds, about 140 (6.1%) were called active. Not shown: some 18% with an inconclusive outcome. Calls follow the shape of the dose curve; as a rule, active = well fitted activation curve with a large enough effect; inconclusive = small, poorly fitted or top-dose-only effect; inactive = flat fitted curve, though single readings scatter. Not all results are given here. Where a call stands in place of a potency, no number is given.

molecular target: D(2) dopamine receptor (Homo sapiens) (UniProt P14416); experiment: qHTS of D3 Dopamine Receptor Agonist: D2 Dopamine Receptor B-arrestin Agonist Counterscreen; details: DiscoveRx PathHunter D2 beta-arrestin, luminescence, 90 min; series mostly up to 76.9 µM; also: nearly all actives have a fitted effect of over 70% in size
Sequence (P14416 whole entry, looked up): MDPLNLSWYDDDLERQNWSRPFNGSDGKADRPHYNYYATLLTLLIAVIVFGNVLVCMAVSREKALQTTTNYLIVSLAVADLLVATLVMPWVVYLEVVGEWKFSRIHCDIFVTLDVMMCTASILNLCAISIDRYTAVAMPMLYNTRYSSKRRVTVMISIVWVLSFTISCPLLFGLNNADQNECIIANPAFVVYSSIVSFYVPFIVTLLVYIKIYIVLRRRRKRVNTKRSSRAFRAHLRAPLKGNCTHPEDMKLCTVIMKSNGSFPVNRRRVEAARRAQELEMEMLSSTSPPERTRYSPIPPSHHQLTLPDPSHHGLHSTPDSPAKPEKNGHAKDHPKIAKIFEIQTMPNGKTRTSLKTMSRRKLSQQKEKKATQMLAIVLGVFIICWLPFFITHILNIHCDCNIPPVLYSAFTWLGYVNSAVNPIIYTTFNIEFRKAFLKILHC
Excerpt: D3 DARs represent a very important target for the treatment of several neuropsychiatric disorders. Indeed, one of the most promising therapeutic applications for the D3 DAR is in the area of addiction and related disorders. […] These findings have been observed with a number of addictive substances including cocaine, amphetamine, nicotine, and alcohol. […] Increased D3 DAR activity can thus lead to neuroprotective and neurorestorative actions in the CNS. […] This assay is used to profile the activity of the identified D3 dopamine receptor agonist against the D2 dopamine receptor. Greater than 10% of the maximum dopamine agonist response is desired for this assay. NIH Molecular Libraries Probe Production Centers Network [MLPCN] NIH Chemical Genomics Center [NCGC] MLPCN Grant: NS064831 Assay Submitter (PI): David Sibley
DiscoveRx D2 cells were thawed from frozen stock and seeded at 2,100 cells/ 3 uL/well media (DiscoveRx Plating Reagent 2) with MultiDrop Combi dispenser (Thermo Scientific, Logan, UT) onto white tissue culture treated 1536-well Aurora plates (Brooks Automation, Chelmsford, MA) and allowed to attach overnight at 37 deg C, 5% CO2. Next, 23 nL/well of compound solutions in DMSO were added with a pintool transfer (Kalypsis, San Diego, CA). […] The rest of the plate was dispensed with buffer only, 1 uL/well as well. The cells were stimulated by compounds or dopamine control for 90 minutes at 37 deg C, 5% CO2, after which 1.5 ul/well of DiscoveRx detection reagent was added with BioRAPTR FRD dispenser. The detection reagent was prepared by mixing of Galacton Star Substrate, Emerald II solution and PathHunter buffer (supplied by the assay kit) together at 1:5:19 proportion accordingly just prior to dispensing. The plates were incubated at ambient temperature for 1 hour and then the luminescent signal was read on ViewLux plate reader (PerkinElmer, Waltham, MA).
Potency is read from the fitted curve at half-maximal effect.

SMILES	Potency
CS/C(=C\C(=O)c1ccco1)Nc1ccccc1Cl	inactive
O=C(O[C@H]1[C@H](Cc2ccccc2)NS(=O)(=O)[C@H]2C[C@@H]3C=C[C@]12O3)c1ccc([N+](=O)[O-])cc1	inactive
Cc1cnc(C(=O)N2CCCC(N3CCN(c4ccccc4F)CC3)C2)cn1 (stereo not drawn)	inactive
CC[C@H](C)C(=O)N[C@H]1CCCN1C(=O)/C=C/c1ccccc1	inactive
O=C(c1c(F)cccc1F)N1CCN(S(=O)(=O)c2ccc3c(c2)OCCO3)CC1	inactive
Cn1c(=O)c(=O)n(C)c2cc(S(=O)(=O)NCCN3CCN(c4ccccc4F)CC3)ccc21	inactive
Cc1c(CN2CC[C@@H](N3CCN(c4ccccn4)CC3)[C@H](O)C2)[nH]c2ccc(F)cc12	28.2 µM (active)
CNC(=O)NC(=O)C(C)N1CCN(C/C=C/c2ccccc2)CC1 (stereo not drawn)	inactive
COc1cc(OC)c(-n2cc(-c3ccc(Cl)cc3)[nH]c2=O)cc1Cl	inactive
CCN(CCCNC(=O)c1ccc2c(c1)NC(=O)CN2C)c1cccc(C)c1	inactive
O=C1c2ccccc2S(=O)(=O)N1CC(O)Cn1c2ccccc2c2ccccc21 (stereo not drawn)	inactive
O=C(CCN1CCN(c2ccccc2)CC1)NNC(=S)Nc1ccccc1	inactive
CN1CCN(S(=O)(=O)c2cccc(C(=O)Nc3sccc3C#N)c2)CC1	inactive
O=c1oc(-c2ccccc2NS(=O)(=O)c2ccc(Cl)cc2)nc2ccccc12	inactive
O=C1c2cccc3cccc(c23)N1CN1CCN(c2ccccn2)CC1	inactive
O=c1cc(CCl)nc2scc(-c3ccccc3)n12	inactive
Cc1ccc(O)c(-c2cc(C(=O)Nc3c(C)n(C)n(-c4ccccc4)c3=O)[nH]n2)c1	inactive
C/C(=N\NC(=S)NC1CCCCC1)c1ccc(C)o1	inactive
O=C(NC(=O)c1ccccc1)Nc1ccccc1O	inactive
CC(=O)C[C@@H](O)CC(=O)[C@H]1OC(=O)CCCCCCc2ccccc21	inactive
O=C(c1ccco1)N1CCN(Cc2cccc(C(F)(F)F)c2)CC1	31.6 µM (active)

SMILES	Potency
CCC(=O)Nc1ccc2c(c1)nc(CCN1CCN(c3ccccn3)CC1)n2C	inactive
Cc1cc(C)n2nc(C(=O)N3CCN(Cc4ccc5c(c4)OCO5)CC3)nc2n1	inactive
O=C(CN1CCN(S(=O)(=O)c2cc(Cl)ccc2Cl)CC1)c1ccc(O)c(O)c1	inactive
O=C(Nc1cccc(-c2nc3ccccc3[nH]2)c1)c1ccc(C(=O)Nc2cccc(-c3nc4ccccc4[nH]3)c2)cc1	inactive
c1ccc(-c2cnc(CN3CCN(c4ccccc4)CC3)o2)cc1	inactive
OCC[C@H]1C[C@H](O)[C@@H](O)[C@]2(Cc3ccccc3CO2)O1	inactive
COC(c1ccccc1)c1nnc(CCC(=O)N2CCN(CCOc3ccccc3)CC2)o1 (stereo not drawn)	inactive
CCOC(=O)[C@H]1[C@H]2COc3ccc(C)cc3[C@@H]2N2C(=O)CN(Cc3ccc(F)cc3)C(=O)[C@@]12C	inactive
NS(=O)(=O)c1ccc(CCNC(=O)NC2CCCCC2)cc1	inactive
COc1ccc(N2CCN(Cc3cc(=O)oc4ccc5ccccc5c34)CC2)cc1	inactive
CCCN(CC(=O)Nc1ccccc1C)C(=O)c1ccc2[nH]c3c(c2c1)CC(C)CC3 (stereo not drawn)	inactive
COc1ccc([C@H]2CC(=O)C=C(c3ccc(OC(F)(F)F)cc3)C2)cc1OC	inactive
O=C(NC1CCCCC1)c1ccc2c(=O)n(CC3CCCO3)c(=O)[nH]c2c1 (stereo not drawn)	inactive
CC1(C)CC(=O)C=C(c2ccc3ncccc3c2)C1	inactive
Cc1ccc(S(=O)(=O)N2CC(O)C[C@H]2C(=O)OCC(=O)Nc2ccc(N3CCOCC3)cc2)cc1C (stereo partly drawn)	inactive
O=C(Nc1ccc(F)cc1F)N1CCCN(CCOc2ccccc2)CC1	inactive
O=C(Cc1csc(Nc2nc(=S)[nH]c3ccccc23)n1)NCCCN1CCN(c2cccc(Cl)c2)CC1	inactive
O=C(CN1CCN(c2ccccn2)CC1)NC1CCCCC1	inactive
O=C(CCN1CCN(C/C=C/c2ccccc2)CC1)Nc1ccccc1Cl	inactive
CC(=O)OC(C)C[N+](C)(C)C (stereo not drawn)	inactive
COc1ccc(CC(NC(C)=O)C(=O)N2CCN(C(=O)Nc3cccc(Cl)c3)CC2)cc1OC (stereo not drawn)	inactive

SMILES	Potency
CCC(=O)c1ccc(OCC(=O)Nc2ccc(N3CCCCC3)cc2)cc1	inactive
O=C(C1CC(=O)N(c2ccc(F)cc2)C1)N1CCN(c2ccccc2)CC1 (stereo not drawn)	inactive
COc1ccc(S(=O)(=O)N2CCSCC2)cc1	inactive
O=S(=O)(c1ccc(F)cc1)N1CC=C(c2ccccc2)CC1	inactive
CN1CCC(CN)(N2CCN(c3ccccc3)CC2)CC1	inactive
Nc1nonc1-n1nnc(C(=O)N/N=C/c2ccc(Cl)cc2)c1-c1ccc2c(c1)OCO2	inactive
CC(C)c1ccc2c(c1)c(SC(C)(C)C)c(CC(C)(C)C(=O)O)n2Cc1ccc(Cl)cc1	inactive
Cc1cccc(C)c1NC(=O)CNC(=O)c1ccc2c(c1)OCCO2	inactive
NS(=O)(=O)c1ccc(CCNS(=O)(=O)c2cccc3cccnc23)cc1	inactive
OCC1(Cc2ccccc2)CCN(Cc2cc3ccccc3o2)CC1	25.1 µM (active)
Cc1ccc(CN2CCN(c3ncccn3)CC2)c(C)c1	50.1 µM (active)
Cc1c(C(=O)Nc2cccc(-c3nnc4n3CCCCC4)c2)oc2ccccc12	inactive
O=C(CSC1CC(=O)N(CCc2ccccc2)C1=O)Nc1ccc(Cl)cc1 (stereo not drawn)	inactive
COc1ccc([C@H]2CC(=O)C=C(c3ccc(CO)cc3)C2)cc1	inactive
COc1ccc(NC(C)=O)cc1NC(=O)CN1CCN(c2ccccn2)CC1	inactive
CN(CCO)S(=O)(=O)c1ccc2c(c1)C(=O)c1cc(S(=O)(=O)N(C)CCO)ccc1-2	inactive
Cc1n[nH]c(C)c1S(=O)(=O)N1CCCC(C(=O)NCC2COc3ccccc3O2)C1 (stereo not drawn)	inactive
O=C(COc1coc(CN2CCN(c3ccccc3)CC2)cc1=O)Nc1ccccc1F	inactive
CCC(=O)Nc1ccc(C(=O)N2CCN(C(=O)c3ccco3)CC2)cc1	inactive
O=C(c1ccc2c(c1)OCCO2)C1CCN(S(=O)(=O)c2cccc(F)c2)CC1	inactive
O=C(Nc1cccnc1Cl)c1cc(-c2cccc(Cl)c2)on1	inactive
